The values that follow come from article PMC7862700, “An all-to-all approach to the identification of sequence-specific readers for epigenetic DNA modifications on cytosine”.

Assay in all cases: DAPPL (digital affinity profiling via proximity ligation, sequencing); 10 mM Tris-HCl pH 7.5, 50 mM NaCl, 1 mM DTT, 4% glycerol, room temperature, 30 min; GST-TFs on glutathione beads, 16-mer random dsDNA library, 0.1% formaldehyde crosslink after washing; high values mean tight binding
One assay concerns the target T1, FEV (Homo sapiens, UniProt Q99581 1-238).
T1 sequence: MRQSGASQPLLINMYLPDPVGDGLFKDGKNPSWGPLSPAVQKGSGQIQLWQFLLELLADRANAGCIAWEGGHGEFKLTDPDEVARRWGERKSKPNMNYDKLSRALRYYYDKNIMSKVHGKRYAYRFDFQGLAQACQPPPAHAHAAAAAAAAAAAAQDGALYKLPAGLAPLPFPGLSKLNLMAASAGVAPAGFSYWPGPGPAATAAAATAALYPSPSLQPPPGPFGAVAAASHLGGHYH
The note with it: protein: recombinant; tags: N-terminal GST; dsDNA, one strand shown. The gist of the method: (§1)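 Pools were built from human transcription factors expressed in yeast as GST fusions, captured on glutathione beads and DNA-barcoded, along with a tag-only sample. Incubation with 200 nmole of a 16-mer random double-stranded DNA library lasted 30 min at room temperature in Tris/NaCl/DTT/glycerol buffer, and was followed by washing, 0.1% formaldehyde crosslinking, proximity ligation, PCR amplification and Illumina NextSeq500 sequencing. Binding signal is the quotient of each hexamer's read frequency for a factor and its frequency for the tag-only sample.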

For another assay, the target named is ETV5 (Homo sapiens, UniProt P41161 1-510). To be noted: protein: recombinant; tags: N-terminal GST; dsDNA, one strand shown. The gist of the method: as §1
A further assay has as its target HSF1 (Homo sapiens, UniProt Q00613 1-529). The note with it: protein: recombinant; tags: N-terminal GST; chain copies: 3; dsDNA, one strand shown. The gist of the method:
as §1

Another assay concerns the target T2, SPIC (Homo sapiens, UniProt Q8N5J4 1-248).
T2 sequence: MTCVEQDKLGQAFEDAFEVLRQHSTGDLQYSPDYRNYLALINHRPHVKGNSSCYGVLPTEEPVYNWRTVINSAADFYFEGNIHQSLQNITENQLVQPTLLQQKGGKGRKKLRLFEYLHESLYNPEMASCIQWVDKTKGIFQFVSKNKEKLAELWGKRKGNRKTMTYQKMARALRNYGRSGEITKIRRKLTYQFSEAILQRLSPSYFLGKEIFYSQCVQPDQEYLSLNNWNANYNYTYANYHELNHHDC
To be noted: protein: recombinant; tags: N-terminal GST; dsDNA, one strand shown. The gist of the method: as §1

The target of the next assay is ELF4 (Homo sapiens, UniProt Q99607 1-663). To be noted: protein: recombinant; tags: N-terminal GST; dsDNA, one strand shown. The gist of the method:
as §1

The next assay concerns the target T3, ELK4 (Homo sapiens, UniProt P28324-2 1-405).
T3 sequence: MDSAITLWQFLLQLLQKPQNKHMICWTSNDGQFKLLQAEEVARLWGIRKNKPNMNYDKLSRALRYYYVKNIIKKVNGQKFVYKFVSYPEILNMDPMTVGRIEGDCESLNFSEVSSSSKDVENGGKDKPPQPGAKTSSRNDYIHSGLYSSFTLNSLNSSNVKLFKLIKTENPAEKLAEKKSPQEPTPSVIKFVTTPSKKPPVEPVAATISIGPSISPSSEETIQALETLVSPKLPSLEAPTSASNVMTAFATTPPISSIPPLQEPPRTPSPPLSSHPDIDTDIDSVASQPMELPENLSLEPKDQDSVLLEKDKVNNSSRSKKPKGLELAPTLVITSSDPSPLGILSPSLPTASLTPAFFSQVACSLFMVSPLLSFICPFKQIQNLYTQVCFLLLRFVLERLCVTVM
To be noted: protein: recombinant; tags: N-terminal GST; dsDNA, one strand shown. Summed up: as §1

For another assay, the target named is T4, ETV2 (Homo sapiens, UniProt O00321 1-342).
T4 sequence: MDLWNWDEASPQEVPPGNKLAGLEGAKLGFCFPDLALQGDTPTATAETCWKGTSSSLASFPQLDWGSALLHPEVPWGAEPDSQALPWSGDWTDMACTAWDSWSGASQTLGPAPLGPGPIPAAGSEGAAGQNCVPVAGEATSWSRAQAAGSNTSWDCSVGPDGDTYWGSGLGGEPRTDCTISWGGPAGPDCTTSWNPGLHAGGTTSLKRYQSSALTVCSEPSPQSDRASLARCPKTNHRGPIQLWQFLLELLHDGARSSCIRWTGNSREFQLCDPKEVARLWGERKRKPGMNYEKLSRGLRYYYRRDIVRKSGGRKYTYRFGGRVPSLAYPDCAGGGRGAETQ
The note with it: protein: recombinant; tags: N-terminal GST; dsDNA, one strand shown. Summed up:
as §1

Another assay deals with T5, ELF3 (Homo sapiens, UniProt P78545 1-371).
T5 sequence: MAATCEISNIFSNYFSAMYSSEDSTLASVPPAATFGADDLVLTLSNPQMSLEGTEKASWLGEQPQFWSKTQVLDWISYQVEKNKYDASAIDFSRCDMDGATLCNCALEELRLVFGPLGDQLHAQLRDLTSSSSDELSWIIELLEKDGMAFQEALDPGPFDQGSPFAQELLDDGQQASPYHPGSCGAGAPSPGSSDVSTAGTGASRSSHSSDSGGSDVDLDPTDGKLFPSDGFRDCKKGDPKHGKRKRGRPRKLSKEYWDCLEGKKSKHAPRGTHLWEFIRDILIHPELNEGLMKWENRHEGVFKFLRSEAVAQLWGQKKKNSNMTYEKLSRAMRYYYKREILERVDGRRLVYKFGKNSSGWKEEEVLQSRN
To be noted: protein: recombinant; tags: N-terminal GST; dsDNA, one strand shown. The gist of the method: as §1

A further assay concerns the target CRX (Homo sapiens, UniProt O43186 1-299). The note with it: protein: recombinant; tags: N-terminal GST; dsDNA, one strand shown. The gist of the method: as §1
The target of the next assay is ETV1 (Homo sapiens, UniProt P50549 1-477). The note with it: protein: recombinant; tags: N-terminal GST; dsDNA, one strand shown. The gist of the method:
as §1

The target in the next assay is T6, ERF (Homo sapiens, UniProt P50548 1-548).
T6 sequence: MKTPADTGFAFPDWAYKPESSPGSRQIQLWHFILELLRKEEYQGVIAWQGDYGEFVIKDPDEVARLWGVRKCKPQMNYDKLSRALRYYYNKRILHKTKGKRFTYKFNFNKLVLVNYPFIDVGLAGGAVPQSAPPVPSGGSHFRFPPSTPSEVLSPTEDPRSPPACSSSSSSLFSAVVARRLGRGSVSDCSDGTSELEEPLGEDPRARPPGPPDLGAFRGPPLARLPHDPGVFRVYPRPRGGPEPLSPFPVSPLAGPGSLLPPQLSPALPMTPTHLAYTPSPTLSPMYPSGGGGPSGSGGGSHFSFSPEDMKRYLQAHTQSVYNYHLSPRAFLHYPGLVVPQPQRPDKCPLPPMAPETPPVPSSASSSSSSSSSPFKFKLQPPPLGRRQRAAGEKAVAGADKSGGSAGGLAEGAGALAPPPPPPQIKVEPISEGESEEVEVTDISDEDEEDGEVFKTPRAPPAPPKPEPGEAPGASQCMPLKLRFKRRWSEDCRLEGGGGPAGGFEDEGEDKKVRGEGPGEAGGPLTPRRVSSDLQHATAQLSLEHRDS
The note with it: protein: recombinant; tags: N-terminal GST; dsDNA, one strand shown. Summed up: as §1

The next assay deals with T7, ETV3L (Homo sapiens, UniProt Q6ZN32 1-361).
T7 sequence: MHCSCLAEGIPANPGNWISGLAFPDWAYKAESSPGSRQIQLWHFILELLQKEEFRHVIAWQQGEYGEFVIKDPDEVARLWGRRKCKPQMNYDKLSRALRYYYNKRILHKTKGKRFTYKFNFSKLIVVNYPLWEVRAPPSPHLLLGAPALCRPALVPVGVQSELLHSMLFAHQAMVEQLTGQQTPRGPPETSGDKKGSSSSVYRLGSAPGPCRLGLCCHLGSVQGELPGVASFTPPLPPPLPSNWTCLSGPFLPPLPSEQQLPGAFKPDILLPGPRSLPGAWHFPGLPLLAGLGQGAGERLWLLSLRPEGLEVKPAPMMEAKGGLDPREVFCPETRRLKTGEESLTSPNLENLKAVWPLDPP
The note with it: protein: recombinant; tags: N-terminal GST; dsDNA, one strand shown. The gist of the method: as §1

For a further assay, the target named is T8, ETS2 (Homo sapiens, UniProt P15036 1-469).
T8 sequence: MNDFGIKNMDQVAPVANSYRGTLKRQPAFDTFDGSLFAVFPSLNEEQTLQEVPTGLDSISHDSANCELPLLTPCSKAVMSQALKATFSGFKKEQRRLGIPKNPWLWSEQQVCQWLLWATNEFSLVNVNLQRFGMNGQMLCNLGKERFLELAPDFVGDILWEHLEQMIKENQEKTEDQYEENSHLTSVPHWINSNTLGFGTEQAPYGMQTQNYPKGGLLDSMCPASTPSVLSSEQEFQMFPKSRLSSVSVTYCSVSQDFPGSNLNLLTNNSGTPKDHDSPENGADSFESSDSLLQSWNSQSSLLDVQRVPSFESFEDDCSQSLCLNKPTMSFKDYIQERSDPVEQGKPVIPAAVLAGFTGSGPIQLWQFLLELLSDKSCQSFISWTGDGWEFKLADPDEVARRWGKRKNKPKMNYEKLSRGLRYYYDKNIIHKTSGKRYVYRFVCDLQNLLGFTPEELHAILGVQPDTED
To be noted: protein: recombinant; tags: N-terminal GST; dsDNA, one strand shown. Summed up: as §1

For another assay, the target named is T9, SPDEF (Homo sapiens, UniProt O95238 1-335).
T9 sequence: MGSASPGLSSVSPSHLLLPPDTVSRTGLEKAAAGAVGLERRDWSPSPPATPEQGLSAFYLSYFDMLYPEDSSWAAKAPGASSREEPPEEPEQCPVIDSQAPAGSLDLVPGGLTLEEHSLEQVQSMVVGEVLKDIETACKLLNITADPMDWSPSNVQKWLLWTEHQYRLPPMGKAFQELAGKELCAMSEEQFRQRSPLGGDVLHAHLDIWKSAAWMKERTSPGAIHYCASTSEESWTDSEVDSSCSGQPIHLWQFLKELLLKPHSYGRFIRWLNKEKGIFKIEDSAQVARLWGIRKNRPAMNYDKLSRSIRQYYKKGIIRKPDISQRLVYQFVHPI
The note with it: protein: recombinant; tags: N-terminal GST; dsDNA, one strand shown. Summed up:
as §1

The next assay deals with T10, ETV7 (Homo sapiens, UniProt Q9Y603 1-341).
T10 sequence: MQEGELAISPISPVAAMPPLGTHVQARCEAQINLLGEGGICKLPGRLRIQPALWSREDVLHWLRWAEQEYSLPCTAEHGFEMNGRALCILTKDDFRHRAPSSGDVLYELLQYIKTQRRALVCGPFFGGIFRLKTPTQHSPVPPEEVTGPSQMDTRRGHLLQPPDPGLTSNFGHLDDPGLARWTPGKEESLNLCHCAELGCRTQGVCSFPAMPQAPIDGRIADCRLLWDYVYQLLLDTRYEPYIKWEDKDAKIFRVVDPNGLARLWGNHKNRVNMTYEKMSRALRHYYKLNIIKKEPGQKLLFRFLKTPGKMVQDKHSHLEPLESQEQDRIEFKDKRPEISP
The note with it: protein: recombinant; tags: N-terminal GST; dsDNA, one strand shown. Summed up:
as §1

The target in the next assay is T11, ELF5 (Homo sapiens, UniProt Q9UKW6-2 1-255).
T11 sequence: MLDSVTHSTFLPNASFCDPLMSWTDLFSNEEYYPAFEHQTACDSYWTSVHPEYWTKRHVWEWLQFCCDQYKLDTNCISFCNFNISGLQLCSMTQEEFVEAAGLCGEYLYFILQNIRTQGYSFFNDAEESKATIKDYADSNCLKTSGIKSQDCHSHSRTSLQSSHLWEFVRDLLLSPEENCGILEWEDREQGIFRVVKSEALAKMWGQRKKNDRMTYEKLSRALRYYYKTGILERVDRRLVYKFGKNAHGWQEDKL
The note with it: protein: recombinant; tags: N-terminal GST; dsDNA, one strand shown. Summed up: as §1

The next assay deals with T12, ETV3 (Homo sapiens, UniProt P41162-2 1-143).
T12 sequence: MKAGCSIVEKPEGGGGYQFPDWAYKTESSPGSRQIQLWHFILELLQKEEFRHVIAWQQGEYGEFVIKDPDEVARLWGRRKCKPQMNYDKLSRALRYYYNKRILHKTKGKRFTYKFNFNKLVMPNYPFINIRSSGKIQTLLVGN
The note with it: protein: recombinant; tags: N-terminal GST; dsDNA, one strand shown. The gist of the method:
as §1

The target of the next assay is ETV6 (Homo sapiens, UniProt P41212 1-452). The note with it: protein: recombinant; tags: N-terminal GST; dsDNA, one strand shown. Summed up: as §1
Chain of ETV6 (P41212 whole entry): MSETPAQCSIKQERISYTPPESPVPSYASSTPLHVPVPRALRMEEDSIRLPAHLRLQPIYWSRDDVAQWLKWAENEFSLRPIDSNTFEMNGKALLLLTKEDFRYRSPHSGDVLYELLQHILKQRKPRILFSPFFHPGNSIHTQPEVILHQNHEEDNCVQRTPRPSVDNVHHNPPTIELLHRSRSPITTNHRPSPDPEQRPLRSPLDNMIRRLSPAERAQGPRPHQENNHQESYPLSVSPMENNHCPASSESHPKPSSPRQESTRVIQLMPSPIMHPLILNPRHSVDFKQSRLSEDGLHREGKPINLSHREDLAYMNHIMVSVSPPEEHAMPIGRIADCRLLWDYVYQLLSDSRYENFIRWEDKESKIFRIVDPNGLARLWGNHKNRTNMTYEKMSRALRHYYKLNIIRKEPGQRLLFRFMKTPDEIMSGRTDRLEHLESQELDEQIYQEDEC

Chain of ELF4 (Q99607 whole entry): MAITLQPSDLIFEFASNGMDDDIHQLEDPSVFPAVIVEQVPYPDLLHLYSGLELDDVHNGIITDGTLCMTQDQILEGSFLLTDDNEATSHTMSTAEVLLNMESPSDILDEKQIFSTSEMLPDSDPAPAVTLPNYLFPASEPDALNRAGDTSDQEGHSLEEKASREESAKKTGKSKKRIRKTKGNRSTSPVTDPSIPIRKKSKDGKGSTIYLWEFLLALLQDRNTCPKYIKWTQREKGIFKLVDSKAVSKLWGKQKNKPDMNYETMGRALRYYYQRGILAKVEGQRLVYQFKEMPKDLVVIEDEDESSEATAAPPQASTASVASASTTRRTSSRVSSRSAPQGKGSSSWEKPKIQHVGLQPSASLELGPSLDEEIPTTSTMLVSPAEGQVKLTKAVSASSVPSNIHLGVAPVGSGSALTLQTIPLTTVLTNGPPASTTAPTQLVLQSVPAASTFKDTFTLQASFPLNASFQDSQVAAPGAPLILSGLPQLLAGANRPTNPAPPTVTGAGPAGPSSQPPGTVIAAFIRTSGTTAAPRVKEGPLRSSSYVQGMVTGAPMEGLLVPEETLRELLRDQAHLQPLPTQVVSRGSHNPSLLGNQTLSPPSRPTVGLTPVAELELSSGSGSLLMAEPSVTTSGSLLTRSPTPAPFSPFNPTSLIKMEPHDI
Chain of ETV1 (P50549 whole entry): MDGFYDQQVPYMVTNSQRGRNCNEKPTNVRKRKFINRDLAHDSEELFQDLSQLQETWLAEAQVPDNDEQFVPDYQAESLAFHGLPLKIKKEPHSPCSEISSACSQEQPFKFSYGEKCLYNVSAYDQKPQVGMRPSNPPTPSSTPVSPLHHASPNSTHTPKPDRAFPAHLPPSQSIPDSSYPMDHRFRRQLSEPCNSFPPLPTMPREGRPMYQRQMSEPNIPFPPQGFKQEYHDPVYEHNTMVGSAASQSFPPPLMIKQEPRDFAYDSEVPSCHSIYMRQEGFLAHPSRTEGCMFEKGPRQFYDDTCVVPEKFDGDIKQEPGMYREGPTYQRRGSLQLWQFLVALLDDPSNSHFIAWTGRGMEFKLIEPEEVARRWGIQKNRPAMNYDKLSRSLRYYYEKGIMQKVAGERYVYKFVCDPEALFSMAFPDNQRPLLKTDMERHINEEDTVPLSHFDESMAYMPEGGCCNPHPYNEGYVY
Chain of ETV5 (P41161 whole entry): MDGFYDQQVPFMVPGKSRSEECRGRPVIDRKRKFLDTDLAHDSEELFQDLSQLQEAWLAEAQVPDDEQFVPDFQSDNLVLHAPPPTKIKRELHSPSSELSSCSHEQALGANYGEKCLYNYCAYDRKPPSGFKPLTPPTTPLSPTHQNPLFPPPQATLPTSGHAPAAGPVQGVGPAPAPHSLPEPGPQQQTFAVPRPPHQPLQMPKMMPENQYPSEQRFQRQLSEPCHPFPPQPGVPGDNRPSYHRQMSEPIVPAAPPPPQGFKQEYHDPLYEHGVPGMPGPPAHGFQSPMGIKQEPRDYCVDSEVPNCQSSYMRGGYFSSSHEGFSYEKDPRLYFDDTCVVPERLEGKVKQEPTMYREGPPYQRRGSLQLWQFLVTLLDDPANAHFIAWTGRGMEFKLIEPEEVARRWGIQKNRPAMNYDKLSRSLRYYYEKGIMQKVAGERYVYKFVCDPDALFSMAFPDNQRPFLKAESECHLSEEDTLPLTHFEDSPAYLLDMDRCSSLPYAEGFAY
Chain of CRX (O43186 whole entry): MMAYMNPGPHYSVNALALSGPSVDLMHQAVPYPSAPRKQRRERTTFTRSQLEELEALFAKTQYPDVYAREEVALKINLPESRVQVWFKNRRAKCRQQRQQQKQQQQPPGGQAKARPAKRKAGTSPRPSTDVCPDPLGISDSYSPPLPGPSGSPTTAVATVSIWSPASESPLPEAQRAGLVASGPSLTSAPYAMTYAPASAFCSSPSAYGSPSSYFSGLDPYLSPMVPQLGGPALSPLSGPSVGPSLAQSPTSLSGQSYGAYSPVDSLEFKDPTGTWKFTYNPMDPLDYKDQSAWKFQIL
Chain of HSF1 (Q00613 whole entry): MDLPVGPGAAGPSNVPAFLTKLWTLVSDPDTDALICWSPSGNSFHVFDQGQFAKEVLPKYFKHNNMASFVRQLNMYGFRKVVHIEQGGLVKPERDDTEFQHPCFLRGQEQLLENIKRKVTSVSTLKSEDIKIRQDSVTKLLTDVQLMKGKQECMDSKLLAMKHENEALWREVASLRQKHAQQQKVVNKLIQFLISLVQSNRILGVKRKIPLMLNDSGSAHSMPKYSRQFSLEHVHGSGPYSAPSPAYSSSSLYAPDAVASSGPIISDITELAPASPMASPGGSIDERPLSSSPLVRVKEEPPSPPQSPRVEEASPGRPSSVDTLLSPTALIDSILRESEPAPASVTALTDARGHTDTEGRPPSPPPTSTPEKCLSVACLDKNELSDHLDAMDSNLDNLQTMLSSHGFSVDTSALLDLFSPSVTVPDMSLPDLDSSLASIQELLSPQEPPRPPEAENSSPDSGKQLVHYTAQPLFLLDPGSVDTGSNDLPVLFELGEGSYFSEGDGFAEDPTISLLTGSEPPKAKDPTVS

As for AATGTT, the binding signal was 1.47 fold enrichment (6-mer frequency, TF over GST control) with FEV; 1.61 fold enrichment (6-mer frequency, TF over GST control) in the assay with ETV5; 2.33 fold enrichment (6-mer frequency, TF over GST control) in the assay with HSF1; 1.68 fold enrichment (6-mer frequency, TF over GST control) with SPIC; 1.57 fold enrichment (6-mer frequency, TF over GST control) with ELF4; 1.46 fold enrichment (6-mer frequency, TF over GST control) with ELK4. The binding signal with ETV2 was 1.43 fold enrichment (6-mer frequency, TF over GST control); with ELF3 it was 1.51 fold enrichment (6-mer frequency, TF over GST control); with CRX, 1.59 fold enrichment (6-mer frequency, TF over GST control); with ETV1, 1.66 fold enrichment (6-mer frequency, TF over GST control); with ERF, 1.61 fold enrichment (6-mer frequency, TF over GST control); with ETV3L, 1.56 fold enrichment (6-mer frequency, TF over GST control). For the same sequence, the binding signal in the assay with ETS2 was 1.56 fold enrichment (6-mer frequency, TF over GST control); with SPDEF, 1.44 fold enrichment (6-mer frequency, TF over GST control); with ETV7, 1.68 fold enrichment (6-mer frequency, TF over GST control); with ELF5, 1.62 fold enrichment (6-mer frequency, TF over GST control); with ETV3 it was 1.61 fold enrichment (6-mer frequency, TF over GST control); in the assay with ETV6, 1.63 fold enrichment (6-mer frequency, TF over GST control).
